# The full list was thinned out, with hits kept by preference.
# mHTT CaM bind = mutant huntingtin-calmodulin interaction inhibitors – biochemical, AlphaScreen, primary screen; inhibition, % at 15 µM; 190,000 tested, 3.6% active; AlphaScreen His-mHTT/GST-CaM binding, luminescence;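 further: 0% = both proteins with DMSO and 100% = one protein alone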
# Pf apPOL block = Pf-apPOL inhibitors, biochemical, fluorescence; 210,000 tested, 0.25% active; Plasmodium falciparum apicoplast DNA polymerase (apPOL); inhibition, % at 10 µM; Recombinant Pf-apPOL, molecular beacon fluorescence, 1.5 h; AID 1794808, 2022
# An asterisk follows results filed as active; nt = no result shown; + = active, no number. No stated cut-off is given here; in the data, active means inhibition above about 50%; inactive means the rest.
SMILES,mHTT CaM bind,Pf apPOL block
O=C(c1ccc(OCC2CCN(C(=O)c3cccs3)CC2)cc1)N1CCCC1,5,-1
CC(=O)N1c2ccc(S(=O)(=O)Nc3ccc(OC(F)(F)F)cc3)cc2CC1C (stereo not given),4,3
Cc1ccc(C(NC(=O)Cc2cc3ccccc3[nH]2)C(=O)Nc2ccc3c(c2)OCCO3)cc1 (stereo not given),53*,-5
Cc1nc2cc(NC(=O)Cc3csc(NC(=O)C4CCCC4)n3)ccc2s1,-18,-10
CCOc1ccc2c(=O)c(-c3ccccc3OC)coc2c1,2,-6
CCOc1ccccc1C1N(c2ccc(F)cc2)C(=O)C2CCCN21 (stereo not given),1,-1
CCN(CC)C(=O)CN1C(=O)C(=O)c2cc(Br)ccc21,97*,nt
CC1CCN(C(=O)c2cc3c(s2)CCC(C(=O)NCc2ccncc2)C3)CC1 (stereo not given),10,-7
CCC(CC)C(=O)N1CCc2ccccc2C1,7,-5
O=C(O)c1ccc(C2Nc3ccc(F)cc3C3C=CCC32)cc1 (stereo not given),79*,-8
O=C1NN(c2cccc(C(F)(F)F)c2)C(=O)/C1=C/c1ccc([N+](=O)[O-])o1,98*,-1
CCCN1CCn2cc(S(=O)(=O)Nc3cccc(C)c3C)cc2C1=O,-4,-5
CC1=NOC(=O)/C1=C/c1ccccc1OCc1ccc(Br)cc1,54*,1
CCNC(=O)c1cc2c(=O)n3cccc(C)c3nc2n(CCCOC)c1=N,3,-3
O=C1CSC(=O)N1CC(O)Cn1c2ccc(Br)cc2c2cc(Br)ccc21 (stereo not given),27,nt
COc1ccc(-c2nnc(N3CCC(C(=O)NC(C)c4ccc(C)cc4C)CC3)o2)cc1 (stereo not given),-10,-1
O=C(CN1CCC2(CC1)N=C(c1cccc(F)c1)C(=O)N2)Nc1ccc(Cl)cc1,17,3
Cc1cccc(C(=O)N2CCc3cn(C)c4cccc(c34)C2)c1,19,-7
O=C(Nc1nccs1)c1ccc2c(c1)OCO2,-4,-11
CCOc1ccc(-c2nnc(Nc3ccc(OC)c(C(=O)NC)c3)c3ccccc23)cc1,69*,8
CN(C)c1ccc([N+](=O)[O-])cc1/C=C(\C#N)c1nn(-c2ccccc2)c(N)c1C#N,4,0
CCCC(=O)NC(c1ccco1)c1cc(Cl)c2cccnc2c1O (stereo not given),43,13
Cc1cc(C(=O)Nc2cc(Cl)ccc2O)ccc1[N+](=O)[O-],19,4
CCc1ccc(C(C)NC(=O)c2ccccn2)cc1 (stereo not given),-1,-11
C=CCn1c(SCC(=O)N2CCc3ccccc32)nc2ccccc2c1=O,-1,3
SMILES,mHTT CaM bind,Pf apPOL block
Nc1cc(C2CCN(C(=O)CCC3CCCC3)CC2)no1,-6,-1
Cc1n[nH]c(C)c1Sc1ccccc1N=Cc1c(C)[nH]n(-c2ccccc2)c1=O,88*,-4
COc1ccc(NC(=O)N2CCc3cn(C)c4cccc(c34)C2)c(OC)c1,75*,-2
COc1cccc2c1OC1(CCCCC1)N1N=C(c3cccs3)CC21 (stereo not given),43,-24
CC1=NN(c2ccc(Cl)c(Cl)c2)C(=O)/C1=C/c1ccc(C)c([N+](=O)[O-])c1,12,0
Cc1ccc(C(=O)N2CCC(n3nc(-c4ccsc4)ccc3=O)CC2)cc1,100*,0
Cc1ccc(CN2CCc3nc(N4CCN(c5ccccc5)CC4)ncc3C2)cc1,28,3
COc1ccc(C(=O)Nc2cccc(C)n2)c(OC)c1OC,-8,0
Nc1nc(-c2ccccc2)cc(=S)s1,51*,nt
O=S(=O)(NCC1(O)CCc2ccccc21)c1c(F)cccc1F (stereo not given),-6,-8
COc1ccc(Br)cc1/C=C1/C(=O)N(c2ccccc2)N=C1C,7,-1
CC(Oc1ccccc1)C(=O)N1CCC(n2nc(-c3ccsc3)ccc2=O)CC1 (stereo not given),71*,2
CC(=O)COc1ccc2c(c1)OC(=Cc1ccc(Cl)cc1Cl)C2=O,7,0
O=C1OC(c2ccco2)=N/C1=C/c1cccc(OCc2ccccc2)c1,15,-2
Cc1ccc(-c2nnc(N3CCC(C(=O)NCc4ccccn4)CC3)o2)cc1,76*,-8
COc1cccc(CC(=O)N2CCc3c(c(C(=O)NCc4cccc(C)c4)nn3C)C2)c1,54*,-4
CCc1ccccc1NC(=O)Cn1ccc2c(=O)[nH]ccc21,23,30
O=C(c1ccc(C(F)(F)F)cc1)N1CCc2nc(-c3ccc(F)cc3)ncc2C1,-7,1
Cc1ccc(CNC(=O)CC2CCN(C(=O)C3CCCCC3)CC2)cc1,4,-3
Cc1cc(C)n2nc(SC(C)C(=O)NCc3ccccc3Cl)nc2n1 (stereo not given),-1,60*
FC(F)(F)c1cccc(CSc2ccc(-n3cccn3)nn2)c1,-50,0
COCCC(=O)N1CCC(OCc2nc(-c3ccccc3)no2)CC1,2,-2
O=C(CSc1nnc(-c2ccco2)c(-c2ccco2)n1)Nc1cccc([N+](=O)[O-])c1,98*,4
O=C(Cc1ccc(F)cc1)Nc1onc2c1CCCC2,-8,-13
COc1ccc(C(=O)NCc2nnc(SCC(=O)Nc3nccs3)o2)cc1OC,7,0
SMILES,mHTT CaM bind,Pf apPOL block
CCCNC(=O)N1CCCC(C)(C(=O)NCc2cccc(OC)c2)C1 (stereo not given),-6,1
CCOc1ccccc1NC(=O)c1c(NCc2ccccn2)sc2c1CCC2,58*,-10
Cc1ccc(-c2nnc(N3CCC(C(=O)NCc4ccccc4)CC3)o2)cc1,6,-2
Cc1ccc(C(=O)Nc2ccc(-n3c(C)nc4ccccc4c3=O)cc2C)s1,3,-4
O=C1C(=O)N(Cc2ccc(F)cc2)c2ccc(Br)cc21,70*,-1
O=c1cc(O)c2sc(Nc3ccc(F)cc3)nc2[nH]1,20,4
CN(C)c1ccc(C(=O)N2CCCC(c3ccnc(Nc4ccc(F)cc4)n3)C2)cc1 (stereo not given),88*,-3
COc1ccc(-c2ccc(N3CCN(C(=O)Cc4cn(C)c5ccccc45)CC3)nn2)cc1,-1,-6
CC(C)C1C(=O)N(Cc2cn(CC3CCCCC3)nn2)CCS(=O)(=O)N1Cc1ccc(-c2ccc(F)nc2)cc1 (stereo not given),25,0
Cc1ccc(NC(=O)CSc2nc3n(n2)C(=O)C(=O)N3)cc1,3,94*
O=C(NCC(=O)N1CCCc2ccccc21)c1cncc(Br)c1,-4,-4
O=C1CSC(c2cn(-c3ccccc3)nc2-c2cc3ccccc3oc2=O)N1CC1CCCO1 (stereo not given),58*,-4
N#Cc1ccc(N=Cc2cc(I)cc(I)c2O)cc1,53*,0
CC1CCC(C)N(C(=O)c2cc3n(n2)C(C(F)(F)F)CC(c2ccccc2)N3)C1 (stereo not given),30,-1
CCc1cc(-c2[nH]ncc2-c2cnn(-c3ccccc3)c2)c(O)cc1O,94*,-3
COc1ccc(C2CC(C(F)(F)F)n3nc(C(=O)N(C)CCC#N)cc3N2)cc1 (stereo not given),10,-1
Cc1nn(-c2nc3ccccc3s2)c2c1C(c1cc(F)ccc1F)CC(=O)N2 (stereo not given),-7,-3
